Data as given in PubChem BioAssay (NCATS).
Values joined by “and” are separate entries in the source; they are usually repeats but may differ in a detail not shown here. Equal values may be shown once. Records with an inconclusive call do not appear. Active and inactive are the calls of the source. Unless noted, calls come from the whole dose curve; as a rule, active = well fitted curve in the direction sought with a large enough effect; inconclusive = small, poorly fitted or top-dose-only effect, or another doubt; inactive = no such curve, though single readings can be large; an effect the other way counts as inactive or inconclusive.

What was measured:
[1] = target: Peroxisome proliferator-activated receptor gamma (Homo sapiens) (UniProt P37231); assay: qHTS assay for small molecule antagonists of peroxisome proliferator-activated receptor gamma signaling (AID 588537; active = well fitted inhibition curve with a large enough effect in the signal ratio, with a control signal flat, not every such curve was filed as active; the % refers to the signal ratio;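 note: reporter cells co-stimulated with 50 nM rosiglitazone agonist during compound treatment; % of control where 0% means no effect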)
Method in brief: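 Fluorescence at 460 and 530 nm (405 nm excitation) reported beta-lactamase cleavage of CCF4 after 2 h room-temperature loading. HEK293 reporter cells in 1% charcoal/dextran-treated FBS had received compound and rosiglitazone for 16 h.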

[2] = target: Thyroid hormone receptor beta (Homo sapiens) (UniProt P10828); assay: qHTS assay for small molecule agonists of thyroid hormone receptor beta signaling (AID 588545; calls by dose curve)
Method in brief: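 In this cell-based screen, titrated compounds act on HEK 293 cells held in medium with 2% charcoal/dextran FBS, NEAA and pyruvate for 18 hrs at 37 C. Responses are expressed relative to T3 (10 nM) as 100% and basal DMSO as 0%.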

[3] = qHTS assay for small molecule antagonists of retinoid X receptor alpha signaling (AID 588546; active = well fitted inhibition curve with a large enough effect in the signal ratio, with a control signal flat, not every such curve was filed as active; the % refers to the signal ratio;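 note: cells stimulated with 9-cis-retinoic acid as agonist; % is set by controls: 0 for no effect and ±100 for the full control effect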); conditions: HEK293T RXRa-UAS-bla, beta-lactamase ratio, antagonist mode; measured here: W530 green channel, cytotoxicity proxy
Method in brief: (§1)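 Beta-lactamase reporter inhibition, read as CCF4 fluorescence ratio (ex 405, em 460/530 nm) after 2 h at RT. HEK293T UAS-bla cells, 2500/well, were stimulated with 9-cis-RA at 500 or 100 nM final alongside test compound for 18 h at 37 C.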

[4] = target: Retinoic acid receptor RXR-alpha (Homo sapiens) (UniProt P19793); assay: as above; conditions: HEK293T RXRa-UAS-bla, beta-lactamase ratio, antagonist mode
Method in brief: as §1

[5] = qHTS assay for small molecule activators of the p53 signaling pathway (AID 651743; active = well fitted activation curve with a large enough effect in the signal ratio, not every such curve was filed as active; the % refers to the signal ratio; note: % of control where 0% means no effect); conditions: HCT-116 p53RE-bla, beta-lactamase FRET ratio, 16 h; stronger effect = higher value
Method in brief: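 Following 16 hours of compound exposure at 37 C, HCT-116 cells bearing the p53RE-bla reporter were loaded with LiveBLAzer B/G FRET substrate for 2 hours at room temperature and fluorescence intensity was recorded.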

[6] = qHTS assay for small molecule activators of the nuclear factor-kappa B (NF-kB) signaling pathway (AID 651749; active = well fitted activation curve with a large enough effect in the signal ratio; the % refers to the signal ratio; note: % of control where 0% means no effect); conditions: NF-kB-bla ME-180 cells, beta-lactamase FRET ratio, 16 h; stronger effect = higher value
Method in brief: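 In this qHTS format, compounds acting as activators increase NF-kB-driven beta-lactamase in ME-180 cells, measured as disrupted FRET after 16 hr exposure at 37C and 5% CO2.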

[7] = qHTS assay for environmental chemicals that activate the Aryl hydrocarbon Receptor (AhR) signaling pathway (AID 651777); conditions: 1A2-DRE human hepatoma cells, luciferase, 24 h; stronger effect = higher value; note: % of control where 0% means no effect; nearly all actives have a fitted effect of over 15% in size
Method in brief: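 Stable CYP1A2 promoter/DRE-luciferase human hepatoma line treated 24 hr; One-Glo luminescence, 30 min RT.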

[8] = target: Peroxisome proliferator-activated receptor alpha (Homo sapiens) (UniProt Q07869); assay: qHTS assay for small molecule agonists of the peroxisome proliferator-activated receptor alpha (PPARalpha) signaling pathway (AID 651778); conditions: PathHunter PPARalpha complementation, chemiluminescence, 6 h; stronger effect = higher value; note: % of control where 0% means no effect
Method in brief: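 Enzyme-fragment complementation assay in which ligand-bound PPARalpha translocates and forms an active enzyme that generates chemiluminescence. Cells were plated overnight, exposed to compound for 6 hr at 37 C, and then given detection reagent for 60 min at room temperature.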

[9] = qHTS assay for small molecule agonists of the antioxidant response element (ARE) signaling pathway measured by Nrf2-dependant transcriptional activity (AID 720636; active = well fitted curve in the direction sought with a large enough effect in the repeat runs; an effect the other way counts as inactive or inconclusive;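 note: HepG2 cells with an ARE-driven luciferase reporter; % of control where 0% means no effect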)
Method in brief: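 Reporter gene assay, HepG2 ARE-luc: 16 hr compound, 37 C, 5% CO2; read-out luciferase luminescence.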

[10] = qHTS assay for small molecule agonists of the antioxidant response element (ARE) signaling pathway measured by Nrf2-dependant transcriptional activity - cell viability counter screen (AID 720653; active = well fitted curve in the direction sought with a large enough effect in the repeat runs; an effect the other way counts as inactive or inconclusive; note: % is set by controls: 0 for no effect and ±100 for the full control effect); conditions: ARE-bla HepG2 viability, CellTiter-Glo ATP luminescence, 16 h; max response: stronger effect = lower value
Method in brief: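 ARE-bla HepG2 cells treated with compounds for 16 h at 37C; this counter screen measures viability as intracellular ATP by CellTiter-Glo luminescence after 30 min at room temperature.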

[11] = qHTS assay for cell viability of HEK293 cells (AID 743288); conditions: ATP luminescence (CellTiter-Glo), 18 h; max response: stronger effect = lower value; note: % is set by controls: 0 for no effect and ±100 for the full control effect; nearly all actives have a fitted effect of over 50% in size
Method in brief: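 Quantitative high-throughput screen: compounds were pinned onto parental HEK293 cells (2,000 per well) after a minimum 5 h settling at 37 C, incubated 18 h at 37 C, and intracellular ATP measured by luciferase luminescence.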

[12] = qHTS assay for cell viability of the p53RE-bla HCT-116 cell line (AID 743292); note: % is set by controls: 0 for no effect and ±100 for the full control effect; nearly all actives have a fitted effect of over 55% in size
Method in brief: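 Readout: CellTiter-Glo luminescence after 30 min RT. Treatment: compounds in DMSO, 16 h, 37 C. Cells: CellSensor p53RE-bla HCT-116, 4,000/well, preincubated 5 h.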

[13] = target: Lysosomal acid glucosylceramidase (Homo sapiens) (UniProt P04062); assay: Glucocerebrosidase-p2 (AID 348; in the data active = potency below about 10 µM; note: potency is the fitted concentration of half-maximal effect); conditions: purified GBA, blue fluorogenic substrate, 40 min
Method in brief: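 Normal human glucocerebrosidase (0.2 nM) with blue fluorogenic substrate (80 uM final) in citrate/phosphate pH 5.9 with 10mM sodium taurocholate, 0.01% tween-20; 40 min RT, NaOH/glycine stop; fluorescence Ex 365/Em 440; AC50 from a titration from 0.6 nM upwards.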

[14] = NCATS anti-infectives library activity on HEK293 viability as a counter-qHTS vs the C. elegans viability qHTS (AID 1745854);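 note: HEK293 cells exposed to compounds for 24 hr before the viability read; % is set by controls: 0 for no effect and ±100 for the full control effect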
Method in brief: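 Counter-screen for cytotoxicity: HEK293, 24 hr, 37C, compounds up to 41.7 uM final (a dilution series, 1:5). Readout CellTiter-Glo luminescence, 10 min RT. Digitonin control, 83.3 uM final.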

[15] = target: Phospholipid hydroperoxide glutathione peroxidase GPX4 (Homo sapiens) (UniProt P36969); assay: Primary qHTS Assay for Inhibitors of Recombinant Selenoprotein Glutathione Peroxidase 4 (GPX4) (AID 1845192); conditions: outcome: dose series up to 50 µM unless noted; note: nearly all actives have a fitted effect of over 65% in size
Method in brief: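 Steps: GPX4 plus compound, 30 min RT; add GR/GSH/NADPH master mix; start with cumene hydroperoxide; read 340/450 nm fluorescence at 0 and 15 min. Finals were 200 nM GPX4, 1 mM GSH, 0.5 mM CHP, 0.5 mM NADPH, 100 nM GR.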

[16] = target: Pyruvate kinase PKM (Homo sapiens) (UniProt P14618); assay: qHTS Assay for Inhibitors of Human Muscle Pyruvate Kinase (AID 958); conditions: purified human PKM enzyme activity
Method in brief: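 Purified human PKM2 (0.1 nM) with 0.5 mM PEP (Km) and 0.1 mM ADP in 50 mM imidazole pH 7.2, KCl, MgCl2, 1 h at room temperature; ATP formed read by coupled luciferase luminescence. Normalized to no-enzyme/110 uM thiadiazolimine inhibition; 0.3 nM enzyme column for activation.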

[17] = target: Pyruvate kinase (Leishmania mexicana) (UniProt Q27686); assay: qHTS Validation Assay for Activators of Leishmania Mexicana Pyruvate Kinase (AID 959)
Method in brief: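 Pyruvate kinase activity of E451W LmPYK (0.2 nM) was followed as ATP output after 1 h at room temperature with 0.5 mM PEP and 0.1 mM ADP, detected by PKLight luminescence.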

[18] = target: ATP-dependent 6-phosphofructokinase (Trypanosoma brucei brucei) (UniProt O15648); assay: qHTS Assay to Find Inhibitors of T. brucei phosphofructokinase: hit validation (AID 492961);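 note: luminescence reports ADP formed as PFK phosphorylates fructose-6-phosphate with ATP; % is set by controls: 0 for no effect and ±100 for the full control effect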
Method in brief: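 Compounds titrated; %activity normalized to 0x and 1x enzyme controls, curve-fitted. Readout: ADP-Glo luminescence after 45 min room-temperature reaction of 1.25 nM PFK, 0.1 mM ATP, 0.5 mM F6P, pH 8.0.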

CP291 = assay: qHTS profiling for inhibitors of Plasmodium falciparum proliferation (AID 504749);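 note: 0% = DMSO vehicle and full inhibition = artemisinin control; nearly all actives have a fitted effect of over 60% in size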; conditions: P. falciparum in erythrocytes, SYBR Green DNA, 72 h; series mostly up to 28.7 µM
Method in brief: (§2)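 Each compound contacts P. falciparum-infected red blood cells for 72 h at 37 C; lysis buffer (Tris, EDTA, saponin, Triton X, SYBR Green I) is added and fluorescence measured next morning; values normalized to controls.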

GB4 = assay: as above; conditions: P. falciparum in erythrocytes, SYBR Green DNA, 72 h; series mostly up to 28.7 µM
Method in brief: as §2

Sequence of Thyroid hormone receptor beta (Homo sapiens) (P10828 whole entry, looked up): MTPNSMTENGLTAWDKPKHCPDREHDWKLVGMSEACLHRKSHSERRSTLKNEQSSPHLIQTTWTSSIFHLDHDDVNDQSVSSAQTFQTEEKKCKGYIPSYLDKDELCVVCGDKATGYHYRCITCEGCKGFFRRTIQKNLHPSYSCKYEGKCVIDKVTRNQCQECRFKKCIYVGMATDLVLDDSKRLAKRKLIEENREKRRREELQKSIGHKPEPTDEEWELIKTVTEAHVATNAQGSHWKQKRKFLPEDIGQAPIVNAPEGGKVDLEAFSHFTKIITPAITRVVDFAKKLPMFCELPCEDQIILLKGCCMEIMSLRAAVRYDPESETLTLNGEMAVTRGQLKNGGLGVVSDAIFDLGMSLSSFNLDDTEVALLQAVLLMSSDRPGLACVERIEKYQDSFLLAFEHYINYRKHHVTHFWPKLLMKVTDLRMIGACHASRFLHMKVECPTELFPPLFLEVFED
Sequence of Peroxisome proliferator-activated receptor gamma (Homo sapiens) (P37231 whole entry, looked up): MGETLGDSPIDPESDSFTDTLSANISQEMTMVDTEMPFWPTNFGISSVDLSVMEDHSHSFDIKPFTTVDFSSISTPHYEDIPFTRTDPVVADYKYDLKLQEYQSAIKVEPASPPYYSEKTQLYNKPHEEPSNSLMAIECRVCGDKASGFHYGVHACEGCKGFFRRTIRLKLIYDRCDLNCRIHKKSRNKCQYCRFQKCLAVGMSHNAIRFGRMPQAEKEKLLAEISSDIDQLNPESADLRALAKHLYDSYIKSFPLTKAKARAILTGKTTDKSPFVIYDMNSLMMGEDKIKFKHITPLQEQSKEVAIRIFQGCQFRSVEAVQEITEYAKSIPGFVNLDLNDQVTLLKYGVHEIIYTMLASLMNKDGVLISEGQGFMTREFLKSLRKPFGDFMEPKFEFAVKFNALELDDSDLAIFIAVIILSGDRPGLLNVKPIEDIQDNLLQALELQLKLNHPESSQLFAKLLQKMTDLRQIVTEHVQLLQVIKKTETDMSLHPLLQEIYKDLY
Sequence of Peroxisome proliferator-activated receptor alpha (Homo sapiens) (Q07869 whole entry, looked up, the tested form may be a part): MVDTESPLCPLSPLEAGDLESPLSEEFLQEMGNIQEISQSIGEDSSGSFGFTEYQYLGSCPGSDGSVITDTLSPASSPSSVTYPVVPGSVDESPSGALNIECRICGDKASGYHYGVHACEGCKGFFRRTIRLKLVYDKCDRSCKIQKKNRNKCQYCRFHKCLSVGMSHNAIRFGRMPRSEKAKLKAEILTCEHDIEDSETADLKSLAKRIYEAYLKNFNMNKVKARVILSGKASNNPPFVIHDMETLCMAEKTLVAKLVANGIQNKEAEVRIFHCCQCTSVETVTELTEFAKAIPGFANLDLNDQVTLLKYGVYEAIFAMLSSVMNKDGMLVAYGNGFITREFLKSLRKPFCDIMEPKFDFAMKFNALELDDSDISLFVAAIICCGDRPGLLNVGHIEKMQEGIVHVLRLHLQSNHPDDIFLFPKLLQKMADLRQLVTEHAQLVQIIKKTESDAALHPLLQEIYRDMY
Sequence of Retinoic acid receptor RXR-alpha (Homo sapiens) (P19793 whole entry, looked up): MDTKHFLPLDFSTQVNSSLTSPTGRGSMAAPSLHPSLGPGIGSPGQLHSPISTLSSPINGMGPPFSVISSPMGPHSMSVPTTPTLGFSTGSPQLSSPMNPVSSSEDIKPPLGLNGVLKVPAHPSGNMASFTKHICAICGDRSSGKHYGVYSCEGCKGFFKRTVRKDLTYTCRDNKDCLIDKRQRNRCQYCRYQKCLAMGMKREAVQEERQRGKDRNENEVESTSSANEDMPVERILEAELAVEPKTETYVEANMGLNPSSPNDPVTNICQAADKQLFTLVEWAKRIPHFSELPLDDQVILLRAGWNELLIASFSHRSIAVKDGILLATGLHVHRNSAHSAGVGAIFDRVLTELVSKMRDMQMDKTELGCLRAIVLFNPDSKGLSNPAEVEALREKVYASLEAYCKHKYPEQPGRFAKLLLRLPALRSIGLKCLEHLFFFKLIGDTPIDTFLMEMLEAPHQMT
Sequence of Pyruvate kinase PKM (Homo sapiens) (P14618 whole entry, looked up): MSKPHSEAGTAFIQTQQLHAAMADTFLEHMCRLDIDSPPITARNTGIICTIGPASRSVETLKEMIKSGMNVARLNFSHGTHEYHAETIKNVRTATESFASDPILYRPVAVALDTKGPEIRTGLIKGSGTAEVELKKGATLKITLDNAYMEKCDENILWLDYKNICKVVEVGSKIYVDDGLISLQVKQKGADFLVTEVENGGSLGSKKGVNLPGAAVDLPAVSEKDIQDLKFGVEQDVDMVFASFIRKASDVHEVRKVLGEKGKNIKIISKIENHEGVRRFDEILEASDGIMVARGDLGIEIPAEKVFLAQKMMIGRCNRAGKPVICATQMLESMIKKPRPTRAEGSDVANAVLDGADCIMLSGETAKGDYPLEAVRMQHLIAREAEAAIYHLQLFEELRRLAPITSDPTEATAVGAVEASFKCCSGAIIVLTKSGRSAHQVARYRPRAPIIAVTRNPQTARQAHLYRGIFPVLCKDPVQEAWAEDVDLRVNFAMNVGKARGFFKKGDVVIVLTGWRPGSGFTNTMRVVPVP
Sequence of ATP-dependent 6-phosphofructokinase (Trypanosoma brucei brucei) (O15648 whole entry, looked up): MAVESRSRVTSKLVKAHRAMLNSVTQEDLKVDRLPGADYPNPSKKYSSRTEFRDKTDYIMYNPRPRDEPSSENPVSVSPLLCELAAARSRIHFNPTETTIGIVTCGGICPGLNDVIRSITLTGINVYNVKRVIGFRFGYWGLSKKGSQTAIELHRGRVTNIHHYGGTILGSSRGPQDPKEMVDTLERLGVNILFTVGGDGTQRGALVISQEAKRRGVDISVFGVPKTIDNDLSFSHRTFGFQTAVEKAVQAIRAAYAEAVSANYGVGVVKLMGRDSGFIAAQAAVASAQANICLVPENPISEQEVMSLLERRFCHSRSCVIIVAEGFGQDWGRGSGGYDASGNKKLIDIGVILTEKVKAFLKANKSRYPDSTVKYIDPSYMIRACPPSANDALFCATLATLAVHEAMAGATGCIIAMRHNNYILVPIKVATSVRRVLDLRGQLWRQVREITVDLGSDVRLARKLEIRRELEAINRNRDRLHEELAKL
Sequence of Lysosomal acid glucosylceramidase (Homo sapiens) (P04062 whole entry, looked up): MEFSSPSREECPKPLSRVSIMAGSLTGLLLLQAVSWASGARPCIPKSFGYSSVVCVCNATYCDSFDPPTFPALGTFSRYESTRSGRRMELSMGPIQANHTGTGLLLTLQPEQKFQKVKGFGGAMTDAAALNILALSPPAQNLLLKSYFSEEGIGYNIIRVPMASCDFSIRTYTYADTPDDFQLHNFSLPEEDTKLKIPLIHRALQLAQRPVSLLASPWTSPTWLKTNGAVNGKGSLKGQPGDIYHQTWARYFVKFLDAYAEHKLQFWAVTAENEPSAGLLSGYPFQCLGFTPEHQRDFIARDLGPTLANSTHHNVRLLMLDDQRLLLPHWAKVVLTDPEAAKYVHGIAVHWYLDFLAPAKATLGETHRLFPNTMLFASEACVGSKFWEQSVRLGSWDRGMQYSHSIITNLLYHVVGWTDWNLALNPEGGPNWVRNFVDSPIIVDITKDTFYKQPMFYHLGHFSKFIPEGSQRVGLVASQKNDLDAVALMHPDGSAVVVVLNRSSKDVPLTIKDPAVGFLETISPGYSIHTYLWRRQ
Sequence of Phospholipid hydroperoxide glutathione peroxidase GPX4 (Homo sapiens) (P36969 whole entry, looked up): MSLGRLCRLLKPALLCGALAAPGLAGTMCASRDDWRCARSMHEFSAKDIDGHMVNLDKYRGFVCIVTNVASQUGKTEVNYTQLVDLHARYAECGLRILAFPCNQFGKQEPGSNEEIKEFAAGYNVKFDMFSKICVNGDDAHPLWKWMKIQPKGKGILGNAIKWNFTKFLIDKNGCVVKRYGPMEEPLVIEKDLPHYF
Sequence of Pyruvate kinase (Leishmania mexicana) (Q27686 2-499 E452W): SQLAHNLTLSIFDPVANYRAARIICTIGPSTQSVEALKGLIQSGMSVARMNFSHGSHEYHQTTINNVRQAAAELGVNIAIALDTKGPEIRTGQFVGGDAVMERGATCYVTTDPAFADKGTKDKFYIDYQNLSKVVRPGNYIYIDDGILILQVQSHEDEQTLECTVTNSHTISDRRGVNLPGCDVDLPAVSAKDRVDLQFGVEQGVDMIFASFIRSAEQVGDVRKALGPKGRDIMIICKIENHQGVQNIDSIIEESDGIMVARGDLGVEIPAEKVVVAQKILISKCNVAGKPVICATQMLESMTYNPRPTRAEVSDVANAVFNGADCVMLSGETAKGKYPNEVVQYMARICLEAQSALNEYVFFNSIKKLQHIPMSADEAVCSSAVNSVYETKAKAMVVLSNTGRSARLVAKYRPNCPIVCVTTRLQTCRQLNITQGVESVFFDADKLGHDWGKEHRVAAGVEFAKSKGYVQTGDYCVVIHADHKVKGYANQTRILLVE

CC(=O)[C@H]1[C@H](C#N)C[C@H]2[C@@H]3CC=C4C[C@@H](O)CC[C@]4(C)[C@H]3CC[C@@]21C
outcome [1]: inactive | outcome [2]: inactive | max response [3]: 9.02% | max response [4]: -3.98% (inactive) | activation [5]: 0.753% (inactive) and -1.56% (inactive) | activation [6]: -1.18% (inactive) and -2.42% (inactive) | activation [7]: -1.23% (inactive) and 0.356% (inactive) | max response [8]: -0.257% (inactive) and 0.0087% (inactive) | outcome [9]: inactive | max response [10]: -9.55% (inactive) and -3.25% (inactive) | max response [11]: -20.6% (inactive) and -13.5% (inactive) | Potency [12]: inactive

NCCC[C@@H](N)C(=O)O
Potency [13]: > 11.4 µM (inactive)

OCCOCCN1CCN(Cc2cccc(Oc3ccccc3)c2)CC1
outcome [14]: inactive

CN[C@@H]1[C@H](O)[C@H](O[C@@H]2[C@H](O)[C@@H](O[C@H]3O[C@H]([C@@H](C)NC)CC[C@H]3N)[C@@H](N)C[C@H]2N)OC[C@]1(C)O
outcome [15]: inactive [at 9.73 µM]

Fc1cccc(/C=N\N=C/c2cccc(F)c2)c1
Potency [16]: 2.51 µM (active) | Potency [17]: inactive

CC(=O)[C@H]1CC[C@H]2C3CC=C4C[C@@H](O)CC[C@]4(C)C3CC[C@]12C (stereo not given in full)
outcome [18]: inactive | Potency (CP291): inactive | Potency (GB4): inactive
